FGF22 binding: binders of human FGF22 protein, primary screen, FGF22 synaptogenesis inhibitor project, biophysical, thermal shift, single point; Fibroblast growth factor 22 (Homo sapiens), Q9HCT0; actives 1.5% (n = 340,000); AID 651658, 2012; activity (Tm shift, normalised), % at 9.99 µM; recombinant FGF22 thermal shift, SYPRO orange fluorescence; percent of sucrose octasulfate shift, DMSO zero;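 active = mean Tm shift, scaled 0 neutral to 100 positive control, at about 1.3% or above, every replicate too, limit read from the data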
Target sequence (Q9HCT0 whole entry, looked up): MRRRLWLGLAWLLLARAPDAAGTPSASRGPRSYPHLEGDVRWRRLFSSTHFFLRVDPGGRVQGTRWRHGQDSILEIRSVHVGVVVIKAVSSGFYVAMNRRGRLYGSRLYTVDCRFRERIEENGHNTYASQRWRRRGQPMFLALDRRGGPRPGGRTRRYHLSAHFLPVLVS
proKLK7 act: proKLK7 zymogen activators, primary screen, biochemical, fluorescence intensity. Kallikrein-7 (Homo sapiens), P49862. purified proKLK7, EDANS-DABCYL substrate fluorescence; 100% is mature enzyme control, 0% vehicle. activation, % at 7 µM. actives 0.9% (n = 370,000). AID 652039, 2013;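 active = activation above the mean of all tested compounds plus 3 SD, computed per campaign excluding outliers beyond control limits, cut at about 13% in these data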
Target sequence (P49862 whole entry, looked up): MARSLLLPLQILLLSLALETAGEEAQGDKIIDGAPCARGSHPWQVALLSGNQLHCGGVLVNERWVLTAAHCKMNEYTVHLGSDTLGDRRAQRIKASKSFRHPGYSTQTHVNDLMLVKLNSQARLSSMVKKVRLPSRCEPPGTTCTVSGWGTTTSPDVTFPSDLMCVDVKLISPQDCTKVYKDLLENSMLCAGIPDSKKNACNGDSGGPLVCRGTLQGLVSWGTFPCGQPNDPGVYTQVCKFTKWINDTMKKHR
Ecoli rRNA inh: reduced GFP signal of wild-type E. coli, primary screen, bacterial rRNA inhibitor project, GFP/RFP fluorescence, OD600, single point; E. coli WT GFP vs humanized-ribosome RFP mutants, 24 h; stronger effect = lower value; DMSO median 0, no signal -100; GFP signal change (wild-type ribosome), % (test concentration not listed); actives 1.6% (n = 350,000);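 active = significant combined selectivity score with lowered wild-type GFP, culture density cut under 30%, mutant RFP and density less affected; inactive = any of these conditions unmet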
ADAM17 inh: ADAM17 inhibitors, primary screen, biochemical, QFRET | recombinant ADAM17, EDANS/DABCYL FRET peptide cleavage | actives 0.83% (n = 370,000) | Disintegrin and metalloproteinase domain-containing protein 17 (Homo sapiens), P78536 | inhibition, % at 6.95 µM | AID 720648, 2013;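 active = inhibition above the mean of compounds lying between control limits plus 3 SD, set per campaign, cut at about 8.5% in these data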
ADAM10 inh: human ADAM10 inhibitors, primary screen, biochemical, QFRET, HTS | Disintegrin and metalloproteinase domain-containing protein 10 (Homo sapiens), O14672 | recombinant ADAM10, EDANS/DABCYL FRET peptide cleavage, 3 h | inhibition, % at 7 µM | actives 0.62% (n = 370,000) | AID 720582, 2013;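 active = inhibition above a per-campaign cutoff equal to the mean of compounds falling between control-based bounds plus 3 SD, cut at about 20% in these data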
ADAM10 confirm: human ADAM10 inhibitors, confirmation, biochemical, QFRET, triplicate. ADAM10 QFRET peptide cleavage, EDANS fluorescence. actives 1% (n = 2,100). AID 743208, 2013. shares compounds with ADAM10 inh. inhibition, % at 6.95 µM;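 active = inhibition above about 20% chosen separately for each screening run, limit read from the data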
ADAM17 ctr: ADAM17 inhibitors, counter-screen for ADAM10 exosite inhibitor project, biochemical, QFRET, high throughput | shares compounds with ADAM10 inh | ADAM17 QFRET peptide cleavage, EDANS fluorescence | inhibition, % at 6.95 µM | actives 0.5% (n = 2,100) | AID 743214, 2013;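 active = mean triplicate inhibition above the solvent-only control wells' mean plus 3 SD, cut at about 12% in these data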
ADAM10 ctr: ADAM10 inhibitors, counter-screen for ADAM17 exosite inhibitor project, biochemical, FRET, human ADAM10; recombinant ADAM10, EDANS/DABCYL FRET peptide cleavage, 3 h; actives 47% (n = 2,900); AID 743256, 2014; inhibition, % at 6.95 µM; shares compounds with ADAM17 inh;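 active = mean inhibition over the triplicate runs exceeds the activity threshold set in the earlier primary screen, cut at about 20% in these data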
ADAM17 confirm: ADAM17 inhibitors, hit retest, confirmation, biochemical, QFRET peptide cleavage; actives 65% (n = 2,900); recombinant ADAM17, EDANS/DABCYL QFRET peptide cleavage; shares compounds with ADAM17 inh; AID 743257, 2014; inhibition, % at 6.95 µM;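 active = mean inhibition across replicates above the hit cutoff set in the primary screen, cut at about 8.5% in these data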
Of the large screens only hits and unclear results are named; the others gave an inactive call (follow-up assays come after a bar, where shown). In the library only some 3.8% were active in any assay of this set; here they are far more common.

COc1ccc(NC(=O)c2cc(-c3cc(Cl)ccc3OC)n[nH]2)c(OC)c1	ADAM17 inh 13.1, ADAM10 inh 28.8 | ADAM10 confirm inactive | ADAM17 ctr inactive | ADAM10 ctr 34.8 | ADAM17 confirm 18.4
CCCN(C)C[C@H]1Oc2cc(-c3cccc(OC)c3)ccc2S(=O)(=O)N([C@H](C)CO)C[C@H]1C	none (no result: proKLK7 act, ADAM17 inh, ADAM10 inh)
Cc1ccc(-n2nc(CC#N)c(C#N)c2N)cc1	none (no result: FGF22 binding, Ecoli rRNA inh)
c1nc(NCc2ccc3c(c2)OCO3)c2cc(-c3ccoc3)ccc2n1	ADAM17 inh 9.9 | ADAM10 ctr inactive | ADAM17 confirm inactive
COc1ccc(OCCSc2nc3ccccc3n2CC(=O)O)cc1	none (no result: FGF22 binding, Ecoli rRNA inh)
Cc1ccc(C)c(N(CC(=O)Nc2cc(Cl)ccc2Oc2ccccc2)S(C)(=O)=O)c1	ADAM17 inh 10.4, ADAM10 inh 29.0 (no result: FGF22 binding, Ecoli rRNA inh) | ADAM10 confirm inactive | ADAM17 ctr inactive | ADAM10 ctr 23.7 | ADAM17 confirm 13.3
COc1cccc(-n2c(-c3ccc4[nH]c(C)c(C)c4c3)n[nH]c2=S)c1	ADAM17 inh 14.0, ADAM10 inh 29.1 | ADAM10 confirm inactive | ADAM17 ctr inactive | ADAM10 ctr inactive | ADAM17 confirm inactive
O=S(=O)(c1ccccc1)N(CC(O)Cn1c2ccccc2c2ccccc21)c1ccccc1 (centres undefined)	ADAM17 inh 14.0 (no result: FGF22 binding, Ecoli rRNA inh) | ADAM10 ctr inactive | ADAM17 confirm 17.1
CC(C)(C)NC(=O)CSc1nc2ccc(NC(=O)CSc3nnnn3Cc3ccccc3)cc2s1	ADAM17 inh 9.8, ADAM10 inh 24.6 (no result: FGF22 binding, Ecoli rRNA inh) | ADAM10 confirm inactive | ADAM17 ctr inactive | ADAM10 ctr 22.3 | ADAM17 confirm 14.1
C[C@@H]1CCCCO[C@@H](CN(C)C(=O)Cc2ccccc2)[C@H](C)CN([C@@H](C)CO)C(=O)c2cc(NC(=O)Nc3ccccc3)ccc2O1	none (no result: proKLK7 act, ADAM17 inh, ADAM10 inh)
COc1cc([N+](=O)[O-])ccc1NC(=O)CCCOc1cccc(C)c1C	ADAM17 inh 11.8, ADAM10 inh 21.7 (no result: FGF22 binding, Ecoli rRNA inh) | ADAM10 confirm inactive | ADAM17 ctr inactive | ADAM10 ctr inactive | ADAM17 confirm 10.5
Cc1noc(C)c1S(=O)(=O)N(C)C[C@H]1OCCCC[C@@H](C)Oc2ccc(NC(=O)Nc3ccccc3)cc2C(=O)N([C@@H](C)CO)C[C@@H]1C	none (no result: proKLK7 act, ADAM17 inh, ADAM10 inh)
OC(c1ccc(Cl)c(F)c1)c1ncc(-c2cccc(C(F)(F)F)c2)[nH]1 (centres undefined)	ADAM17 inh 10.6, ADAM10 inh 31.5 | ADAM10 confirm inactive | ADAM17 ctr inactive | ADAM10 ctr 26.1 | ADAM17 confirm 14.4
O=C(Nc1ccc(F)cc1)N1C[C@H]2[C@@H](c3ccccc31)[C@H](CO)N2C(=O)c1ccccc1F	none (no result: proKLK7 act, ADAM17 inh, ADAM10 inh)
COc1ccccc1-n1c(SCC(=O)Nc2ccc(Br)cc2)nc(O)cc1=O	ADAM17 inh 8.7, ADAM10 inh 27.7 | ADAM10 confirm inactive | ADAM17 ctr inactive | ADAM10 ctr inactive | ADAM17 confirm inactive
COc1cccc(-c2ccc([C@@H]3[C@@H](CO)N4C(=O)CN(C(=O)CN5CCOCC5)C[C@H]34)cc2)c1	none (no result: FGF22 binding, proKLK7 act, ADAM17 inh, ADAM10 inh)
Cc1noc(C)c1S(=O)(=O)N(C)C[C@H]1Oc2ccc(NC(=O)Cc3cn(C)c4ccccc34)cc2C(=O)N([C@H](C)CO)C[C@@H]1C	none (no result: FGF22 binding, proKLK7 act, ADAM17 inh, ADAM10 inh)
CCOc1ccccc1N1CC(C(=O)Nc2ccc(S(=O)(=O)N3CCCCC3)cc2)CC1=O (centres undefined)	none
COc1ccc(CNC(=O)C(C)n2ccc3cc(S(=O)(=O)N4CCCCCC4)ccc32)cc1 (centres undefined)	ADAM17 inh 12.2, ADAM10 inh 28.4 | ADAM10 confirm inactive | ADAM17 ctr inactive | ADAM10 ctr 22.1 | ADAM17 confirm 15.6
CO[C@@H]1CN(C)C(=O)c2cc(NC(=O)c3ccccc3F)ccc2OC[C@H](C)N(CC2CC2)C[C@@H]1C	none (no result: proKLK7 act, ADAM17 inh, ADAM10 inh)
COc1ccc(OC)c(-c2csc(NC(=O)CSc3ccc([N+](=O)[O-])cc3)n2)c1	ADAM17 inh 11.4, ADAM10 inh 22.7 | ADAM10 confirm inactive | ADAM17 ctr inactive | ADAM10 ctr 29.0 | ADAM17 confirm 12.6
COc1ccc(-c2cc(C(F)(F)F)nc(SCC(=O)N3CC(C)OC(C)C3)n2)cc1OC (centres undefined)	none (no result: FGF22 binding, Ecoli rRNA inh)
CCN(CC)c1ccc(NC(=O)/C=C\c2ccccc2Cl)cc1	ADAM17 inh 14.3, ADAM10 inh 26.8 (no result: FGF22 binding, Ecoli rRNA inh) | ADAM10 confirm inactive | ADAM17 ctr inactive | ADAM10 ctr 37.7 | ADAM17 confirm 18.8
CCNC(=O)[C@H]1[C@H](CO)[C@H]2Cn3c(ccc(C4=CCCC4)c3=O)[C@@H]1N2Cc1ccncc1	none (no result: FGF22 binding, proKLK7 act, ADAM17 inh, ADAM10 inh)
COc1ccccc1NC(=O)N1CC(=O)N2[C@H](CO)[C@@H](c3ccc(C#Cc4ccc(F)cc4)cc3)[C@@H]2C1	none (no result: FGF22 binding, proKLK7 act, ADAM17 inh, ADAM10 inh)
Cc1ccccc1N=C1SC(CC(=O)Nc2ccc3ccccc3c2)C(=O)N1Cc1ccccn1 (centres undefined)	ADAM17 inh 15.0, ADAM10 inh 39.1 (no result: FGF22 binding, Ecoli rRNA inh) | ADAM10 confirm inactive | ADAM17 ctr inactive | ADAM10 ctr 37.2 | ADAM17 confirm 21.7
Cc1cc(C)c(-c2cc(NC(=O)COC(=O)c3ccc(C#N)cc3)n(-c3ccccc3)n2)cc1C	ADAM17 inh 9.1, ADAM10 inh 22.5 | ADAM10 confirm inactive | ADAM17 ctr inactive | ADAM10 ctr 22.3 | ADAM17 confirm 13.0
C=CC(=O)N1C/C(=C/c2ccc(F)cc2)C(=O)/C(=C\c2ccc(F)cc2)C1	ADAM17 inh 10.6, ADAM10 inh 20.2 | ADAM10 confirm inactive | ADAM17 ctr inactive | ADAM10 ctr 21.1 | ADAM17 confirm 14.2

High-throughput results (PubChem BioAssay)
